Assay results taken from PubChem BioAssay AID720514 (Broad Institute, 2013).
Out of some 2,100 compounds screened, about 300 (14%) were called active. Inconclusive results (about 2%) are left out.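 The calls were made as follows: active = every replicate test run called active, with the signal falling and half-maximal concentration within twice the top valid dose; inconclusive = the replicate test runs disagree in their calls; inactive = every test run inactive, including effects in the opposite direction.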 Not all results are given here. Results with a measured potency or affinity are listed apart.

Test: reduced cellular PGC1a acetyl-lysine signal – cell-based, cherry-picked samples, dose response (AID 720514);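 also: actives lower the acetylation signal so they count as inhibitors of PGC1a acetylation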
Conditions: U2OS PGC1a acetylation, AlphaLISA, overnight; series mostly up to 19.5 µM

outcome, inactive:
O=C(/C=C/Sc1ncn[nH]1)c1ccc(Cl)cc1
Cc1sc(NC(=O)c2cccs2)nc1-c1ccccc1
CN1CCN(C(=O)CSc2nc(-c3cccs3)cc(-c3cccs3)c2C#N)CC1
CC(=O)c1ccc(OCC(=O)OCC(=O)Nc2sccc2C(N)=O)cc1
CCOC(=O)c1c(NC(=O)CSc2cn(CC)c3ccccc23)sc2c1CCC2
CCOC(=O)c1nc(S(C)(=O)=O)ncc1Cl
O=C(c1ccc(NC(=O)C2(c3ccccc3)CCOCC2)cc1)N1CCOCC1
CCOC(=O)c1c(NC(=O)c2ccoc2C)sc2c1CCC2
CC1CCCN(Cc2c(O)ccc3c(=O)c(-c4nc5ccccc5s4)c(N)oc23)C1 (stereo not given)
Cc1ccccc1S(=O)(=O)NCC[C@@H]1CC[C@H](NC(=O)C2CCOCC2)[C@@H](CO)O1
CC(C)NC(=O)NCC[C@H]1CC[C@H](NC(=O)c2ccc(F)cc2)[C@H](CO)O1
CCC(C)(CC(=O)O)CC(=O)Nc1cc(C(F)(F)F)cc(C(F)(F)F)c1 (stereo not given)
COc1ccc(-c2nc3c(C)cc(Br)cn3c2Cc2ccc(C)cc2)cc1OC
COc1cc(C)c(CN2CCN(S(=O)(=O)c3ccc(Cl)s3)CC2)cc1OC
O=C(CN1CCC(n2nnc3cc(F)ccc32)CC1)Nc1ccc2c(c1)CCC2
CCOC(=O)C1=C[C@@H](C(C)(C)C)N(S(=O)(=O)c2ccc(C)cc2)[C@H]1c1cccc2ccccc12
Cc1ccccc1S(=O)(=O)N[C@@H]1CC[C@@H](CCn2cc(Cc3ccccc3)nn2)O[C@H]1CO
CC(C)(C)C(=O)Nc1sc2c(c1-c1nc3ccccc3[nH]1)CCCC2
CC(Sc1nc2ccccc2s1)C(=O)NC1CCCc2ccccc21 (stereo not given)
Cc1ccc(CNC(=O)C2CC(c3ccc([N+](=O)[O-])cc3)=NO2)cc1 (stereo not given)
Cc1coc2cc3oc(=O)c(CCC(=O)NC4CC4)c(C)c3cc12
Cc1ccccc1-c1ccc([C@@H]2[C@H](CO)N3CCCCN(C(=O)Nc4cccc(F)c4)C[C@@H]23)cc1
CCOC(=O)c1ccccc1NS(=O)(=O)c1ccc(OCC)cc1
CCOc1ccc(N(C)S(=O)(=O)c2cc(-c3cc(C)no3)ccc2OC)cc1
COc1ccc(NC(=O)CSC2CC(=O)N(c3ccc4c(c3)OCCO4)C2=O)cc1 (stereo not given)
COc1ccc(N(C(=O)c2snc(C(N)=O)c2N)C(C(=O)NC2CCCCC2)c2ccc(F)cc2)c(OC)c1 (stereo not given)
COc1ccc(N(C(=O)c2csnn2)C(C(=O)NC2CCCC2)c2cccs2)cc1 (stereo not given)
COc1ccc(N(C(=O)c2snc(C(N)=O)c2N)C(C(=O)NC2CCCC2)c2ccco2)c(OC)c1 (stereo not given)
CC(C)C(OC(=O)c1cccs1)C(=O)NC1CCCCC1 (stereo not given)
COc1ccc(N(C(=O)c2snc(C(N)=O)c2N)C(C(=O)NC2CCCCC2)c2ccc(C)o2)cc1 (stereo not given)
